From PubChem
Only some compounds are listed: those with a hit (about 0.63% of all), similar ones and a draw of the others.
TSHR antag: human thyrotropin receptor antagonism; TSHR-expressing cells, TSH-stimulated cAMP HTRF, 2 h; stronger effect = lower value; activity change, negative = inhibition, % at 11.5 µM; actives 0.2% (n = 330,000); AID 504810;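 active = activity change below a set negative limit, meaning inhibition stronger than a set level, cut at about -70% in these data; inconclusive = activity change between two set negative limits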; note: % is set by controls: 0 for no effect and ±100 for the full control effect
Target sequence (P16473 whole entry, looked up): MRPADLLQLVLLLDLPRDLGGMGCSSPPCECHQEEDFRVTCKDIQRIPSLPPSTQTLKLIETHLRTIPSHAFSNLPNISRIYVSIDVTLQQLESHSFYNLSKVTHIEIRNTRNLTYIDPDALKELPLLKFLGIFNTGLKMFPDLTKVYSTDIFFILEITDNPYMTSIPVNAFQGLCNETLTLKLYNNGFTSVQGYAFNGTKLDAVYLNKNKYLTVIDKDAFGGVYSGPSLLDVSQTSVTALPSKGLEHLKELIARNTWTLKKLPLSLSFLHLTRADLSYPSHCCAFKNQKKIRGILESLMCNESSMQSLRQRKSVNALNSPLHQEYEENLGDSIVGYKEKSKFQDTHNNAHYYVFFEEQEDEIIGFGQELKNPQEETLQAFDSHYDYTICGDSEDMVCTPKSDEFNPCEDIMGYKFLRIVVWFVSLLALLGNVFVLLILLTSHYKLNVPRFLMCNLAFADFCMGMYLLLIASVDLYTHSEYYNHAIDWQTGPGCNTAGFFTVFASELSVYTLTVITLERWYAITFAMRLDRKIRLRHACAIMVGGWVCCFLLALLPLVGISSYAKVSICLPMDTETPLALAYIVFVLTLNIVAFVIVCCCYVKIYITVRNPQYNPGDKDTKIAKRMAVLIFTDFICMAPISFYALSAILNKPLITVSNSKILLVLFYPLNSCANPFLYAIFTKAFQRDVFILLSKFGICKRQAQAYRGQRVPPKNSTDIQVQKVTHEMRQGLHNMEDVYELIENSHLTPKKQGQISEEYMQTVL
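Freshly harvested TSHR cells receive pin-tooled compound, then EC80 TSH at 4nM final. After 2 hours at 37 deg C, antibody in lysis buffer and cAMP-d2 are added; 30 minutes at ambient temperature precede the HTRF read.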
TCR act: activates T cell receptor signaling; 330,000 tested, under 10 active; Potency, µM (highest dose often 9.22 µM), without a hit: at the top dose activation of IL-2 secretion, hits mostly activators; primary human leukocytes, anti-CD3, IL-2 HTRF, 48 h; active = well fitted activation curve with a large enough effect; inconclusive = small, poorly fitted or top-dose-only effect, or another doubt; inactive = no such curve, though single readings can be large or run the other way; note: % of control where 0% means no effect
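Primary human leukocytes incubated 48 hr with anti-CD3 beads plus compound, without co-stimulation. Secreted IL-2 measured by HTRF (europium cryptate/d2 anti-IL-2 pair, 320 nm excitation, 665 nm emission).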
Pin1 inh: human Pin1 inhibition. Q13526. Pin1 FP peptide displacement, HiFluor488, 10 min. Potency, µM (doses to about 115 µM), inactives show top-dose activity, negative = inhibition, actives largely listed as inhibitors. actives 0.009% (n = 390,000); active = well fitted inhibition curve with a large enough effect in the polarisation, with a control signal flat, not every such curve was filed as active; inconclusive = small, poorly fitted or top-dose-only effect, or effect the other way, or a change in a side signal; inactive = no such curve, though single readings can be large or run the other way; the % refers to the polarisation; note: potency is the fitted concentration of half-maximal effect; % is set by controls: 0 for no effect and ±100 for the full control effect
gsp antag: gsp mutant antagonism; gsp-mutant cells, cAMP HTRF, 30 min; Potency, µM (highest dose often 76.9 µM), for the others: at the top dose activity change, negative = inhibition, most hits filed as inhibitors; actives 0.4% (n = 340,000); calls by dose curve; cell line not stated here;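 note: intracellular cAMP measured with PDE inhibitor Ro 20-1724 present during compound exposure; potency is the fitted concentration of half-maximal effect; % is set by controls: 0 for no effect and ±100 for the full control effect; nearly all actives have a fitted effect of over 65% in size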
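HTRF cAMP read-out (cAMP-d2 plus anti-cAMP antibody-K in lysis buffer, 30 min RT). Before lysis, cells are exposed to compounds with […] for 30 min at 37C in DPBS containing Ca/Mg, BSA and Tween 20.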
gsp ag: agonists of gsp mutant (McCune-Albright syndrome); gsp mutant cells, cAMP HTRF, 30 min; Potency, µM (doses to about 76.9 µM), for the others: at the highest dose activation (cAMP increase), most hits filed as activators; actives 0.13% (n = 340,000); active = well fitted activation curve with a large enough effect; inconclusive = small, poorly fitted or top-dose-only effect, or another doubt; inactive = no such curve, though single readings can be large or run the other way; cell line not stated here;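 note: phosphodiesterase inhibitor Ro 20-1724 added with compounds to block cAMP breakdown; potency is the fitted concentration of half-maximal effect; nearly all actives have a fitted effect of over 60% in size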
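Cells stably selected in G418 were plated at 2000/well, grown 16-24 hr, then given compounds in DMSO with the PDE inhibitor […] (300 uM solution added) for 30 min at 37C; cAMP was read by HTRF.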
* = called active by the depositor; [ ] = remark or other dose.

For CCOC(=O)c1ccc(NC(=O)c2ccc3c(c2)C(=O)N(CC2CCCO2)C3=O)cc1 (centres undefined) the results were TSHR antag -23.7, TCR act -3.0%, Pin1 inh -9.8%, gsp antag 31.6µM* and gsp ag -18.8%.
N#Cc1c(-c2ccccc2)cc2nc3ccccc3n2c1N was read as TSHR antag -17.5, TCR act 5.2%[46.1 µM], Pin1 inh 1.7%, gsp antag 1.5% and gsp ag 12.8%.
Cc1cccc2c1NC(=O)C2(c1ccc(O)cc1)c1ccc(O)cc1 was read as TSHR antag -81.5*, TCR act 8.7%, Pin1 inh 5.3%, gsp antag 6.7% and gsp ag inconclusive.
For CC(C)(C)c1ccc(C(=O)N2CCCN(C(=O)c3ccc(C(C)(C)C)cc3)CC2)cc1 the results were TSHR antag -2.1, TCR act 4.1%[46.1 µM], Pin1 inh -4.5%, gsp antag 17.3% and gsp ag -18.8%.
`COc1ccc(OC)c(NC(=O)c2ccc(N3C(=O)C4CC=C(C)CC4C3=O)cc2)c1` (centres undefined) gave TSHR antag 8.5, TCR act -6.2%, Pin1 inh -3.6%, gsp antag inconclusive and gsp ag -24.9%.
For COC(=O)c1ccc(/C(O)=C(\C#N)c2nc3ccccc3s2)cc1 the results were TSHR antag -47.5, TCR act -0.6%, Pin1 inh 15.1%, gsp antag 17.8µM* and gsp ag 11.1%.
Cn1c(=O)c2c(nc(N3CCCCC3)n2CCCNC2=NCCCC2)n(C)c1=O was read as TSHR antag 1.9, TCR act -5.8%, Pin1 inh -4.6%, gsp antag 20.6% and gsp ag 12.6µM*.
Screening Cc1ccc2c(c1)[nH]c1c(N3CCN(Cc4ccccc4)CC3)ncnc12 returned TSHR antag -47.5, Pin1 inh 17.0%, gsp antag inconclusive and gsp ag -0.1%.
`CCOC(=O)c1ccccc1NC(=O)CSc1nc(=O)[nH]c2c1CCCC2` gave Pin1 inh -6.8%.
`Cn1c(CNC(=O)C(Cc2ccccc2)NC(=O)c2ccccc2)cc(=O)n(C)c1=O` (centres undefined) gave TSHR antag -144.3*, TCR act 6.3%, Pin1 inh -8.9%, gsp antag -2.4% and gsp ag -32.9%.
Screening CC(=O)n1cc([C@H]2C=C(C(=O)N3CCN(Cc4ccccc4)CC3)O[C@@H](OCCCCO)C2)c2ccccc21 returned TSHR antag 1.3, TCR act -0.2%, Pin1 inh 4.8% and gsp antag 35.5µM*.
Screening O=C(Nc1nnc(S(=O)(=O)N2CCCC2)s1)c1cccc([N+](=O)[O-])c1 returned TSHR antag -28.8, TCR act -0.7%, Pin1 inh inconclusive, gsp antag 50.1µM* and gsp ag inconclusive.
Screening CC1=C(C(=O)Nc2cc(Cl)ccc2C)C(c2ccco2)n2ncnc2N1 (centres undefined) returned Pin1 inh -8.9%.
For CCCSC1=C(C#N)C(c2cccs2)C(C(=O)Nc2ccccc2)=C(C)N1 (centres undefined) the results were TSHR antag -78.7*, TCR act 0.2%[46.1 µM], Pin1 inh 18.6%, gsp antag -2.6% and gsp ag 26.3%.
Screening Cc1sc2ncn(CC(=O)NCC(=O)N3CCN(c4ccc(F)cc4)CC3)c(=O)c2c1C returned TSHR antag -4.7, TCR act 0.7%, Pin1 inh -1.1%, gsp antag -3.4% and gsp ag 29.1%.
`COc1cc(CNn2nnnc2N)cc(Br)c1OCC(=O)NC(C)(C)C` gave TSHR antag -5.1, TCR act -4.0%, Pin1 inh -13.3%, gsp antag 6.0% and gsp ag -19.2%.
For COc1cccc(NC(=O)Nc2nc(SC(C)(C)C)ns2)c1 the results were TSHR antag inconclusive, TCR act -1.2%, Pin1 inh -0.7%, gsp antag 39.8µM* and gsp ag -43.9%.
